# Screening data: PubChem, National Center for Advancing Translational Sciences (NCATS)
# CBFb-RUNX1 inh = qHTS Assay for Compounds Blocking the Interaction Between CBF-beta and RUNX1 for the Treatment of Acute Myeloid Leukemia. Runt-related transcription factor 1 (Homo sapiens) + Core-binding factor subunit beta …. AlphaScreen CBFb-His/RUNX1-biotin binding, biochemical. Potency, µM (top dose mostly 59.8 µM), actives largely listed as inhibitors. 230,000 tested, under 10 active
# Target sequence (Q01196 whole entry, looked up): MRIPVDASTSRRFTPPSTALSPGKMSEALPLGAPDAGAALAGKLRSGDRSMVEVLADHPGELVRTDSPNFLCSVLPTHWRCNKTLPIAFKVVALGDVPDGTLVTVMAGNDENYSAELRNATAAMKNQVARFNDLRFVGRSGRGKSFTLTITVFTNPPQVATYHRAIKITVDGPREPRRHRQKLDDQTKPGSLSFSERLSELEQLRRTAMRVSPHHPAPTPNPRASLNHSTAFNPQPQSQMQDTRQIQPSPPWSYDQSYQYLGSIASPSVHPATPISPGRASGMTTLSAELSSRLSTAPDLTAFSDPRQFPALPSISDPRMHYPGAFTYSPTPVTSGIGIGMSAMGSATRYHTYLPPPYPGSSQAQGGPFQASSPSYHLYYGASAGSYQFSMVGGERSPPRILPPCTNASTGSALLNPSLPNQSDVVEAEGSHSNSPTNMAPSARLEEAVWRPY
# Target sequence (Q13951 whole entry, looked up): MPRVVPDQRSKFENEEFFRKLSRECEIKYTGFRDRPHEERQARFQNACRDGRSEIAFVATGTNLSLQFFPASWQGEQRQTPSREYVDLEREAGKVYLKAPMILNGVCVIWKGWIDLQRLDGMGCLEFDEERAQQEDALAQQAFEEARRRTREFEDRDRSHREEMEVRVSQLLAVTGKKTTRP
#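 CBF-beta (His) and RUNX1 (biotin), 30 nM each; 20 min preassociation; + compound, 15 min; + beads 50 ng each (Ni, streptavidin), 90 min; RT; AlphaScreen read.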
# HTT ATP protect = qHTS Multiplex Assay to Identify Dual Action Probes in a Cell Model of Huntington: Cytoprotection (ATP). PC12 HTT-Q103 induced, cytoprotection, ATP luminescence, 40 h. Potency, µM (titrated, usually from 56.4 µM), hits mostly activators. 230,000 compounds, 0.14% hits. AID 1471, 2008; further: nearly all actives have a fitted effect of over 45% in size
#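 PC12 cells with ecdysone-inducible HTT exon 1 Q103-GFP, induced with 100 nM tebufenozide and co-treated with library compounds in a dose series (1536-well, 1500 cells/well). Cytoprotection read as ATP content by ATPlite luminescence.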
# JMJD2E inh = qHTS Assay for Inhibitors of Human Jumonji Domain Containing 2E (JMJD2E). Lysine-specific demethylase 4E (Homo sapiens), B2RXH2. JMJD2E catalytic domain, FDH-coupled NADH fluorescence (FDH is formaldehyde dehydrogenase). Potency, µM (titrated, usually from 57.1 µM), usual class: inhibitors. 230,000 compounds, 1.6% hits; active means well fitted inhibition curve with a large enough effect, not every such curve was filed as active; inconclusive means small, poorly fitted or top-dose-only effect, or another doubt; inactive means no such curve, though single readings can be large or run the other way; further: nearly all actives have a fitted effect of over 50% in size
# HPGD inh = qHTS Assay for Inhibitors of HPGD (15-Hydroxyprostaglandin Dehydrogenase). Potency, µM, actives largely listed as inhibitors. 15-hydroxyprostaglandin dehydrogenase [NAD(+)] (Homo sapiens), P15428. 150,000 compounds, 4.3% hits. purified HPGD, NADH fluorescence kinetic, PGE2 substrate; active means well fitted inhibition curve with a large enough effect, not every such curve was filed as active; inconclusive means small, poorly fitted or top-dose-only effect, or another doubt; inactive means no such curve, though single readings can be large or run the other way
#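 20 nM HPGD preincubated 15 min at room temperature with compound in 50 mM Tris-HCl pH 8, 0.01% Tween 20. Started with 1 mM NAD+ and 30 uM prostaglandin E2; NADH fluorescence (360/450 nm) read 5 times over 30-s intervals, last minus first.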
# HTT aggregate = qHTS Multiplex Assay to Identify Dual Action Probes in a Cell Model of Huntington: Aggregate Formation (GFP) | PC12 HttQ103-GFP aggregates, Acumen cytometry, 40 h | Potency, µM (highest dose often 46.1 µM), hits mostly inhibitors | 220,000 compounds, 1.1% hits | AID 1688, 2009; further: nearly all actives have a fitted effect of over 60% in size
#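 Aggregate formation scored by laser-scanning cytometer (488 excitation, 500–530 emission) in lysed PC12 cells expressing Q103-GFP after 100 nM tebufenozide induction; library tested in dose series, with ATPLite reagent added in the multiplex.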
# ALDH1A1 inh = qHTS Assay for Inhibitors of Aldehyde Dehydrogenase 1 (ALDH1A1). Aldehyde dehydrogenase 1A1 (Homo sapiens), P00352. Purified ALDH1A1, NADH fluorescence, propionaldehyde substrate. Potency, µM (top dose mostly 75.3 µM), most hits filed as inhibitors. 220,000 compounds, 7.3% hits. AID 1030, 2008; active means well fitted inhibition curve with a large enough effect, not every such curve was filed as active; inconclusive means small, poorly fitted or top-dose-only effect, or another doubt; inactive means no such curve, though single readings can be large or run the other way
# A number is an active result; n = inactive; u = inconclusive; x = no result given; ! = not active in a repeat; [ ] = another dose, or the depositor's remark. A selection: hits, their analogues and other compounds. The true share with any hit is near 9.8%. Unless noted, the call rests on the fitted dose curve; in most records, active means well fitted curve in the direction sought with a large enough effect; inconclusive means small, poorly fitted or top-dose-only effect, or another doubt; inactive means no such curve, though single readings can be large; an effect the other way counts as inactive or inconclusive.
SMILES,CBFb-RUNX1 inh,HTT ATP protect,JMJD2E inh,HPGD inh,HTT aggregate,ALDH1A1 inh
CCO/C(C)=N/n1c2nc3ccccc3nc2c2c(=O)n(CC(C)C)c(C)nc21,n,n,n,n,n,25µM
O=C(CCS(=O)(=O)Cc1ccccc1)N1CCc2ccccc2C1,n,n,n,n,n,u
Cc1noc(C)c1S(=O)(=O)Nc1ccc(O)c2c(=O)cc(-c3ccccc3Cl)oc12,n,n[10 µM],n,x,n[9.22 µM],x
NC(=O)NN=C1C2CCCC1C(c1ccccc1)NC2c1ccccc1 (stereo not drawn),n,n[10 µM],n,x,n[9.22 µM],x
O=C(c1cc(-c2ccccc2)on1)N1CCCc2ccccc21,n,n[10 µM],n,x,n[9.22 µM],14µM
O=Cc1ccc(-n2cncn2)cc1,n,n,7.1µM,x,n,u
C=CSc1sc(Cl)c(N(C)C)c1[N+](=O)[O-],n,n[10 µM],n,x,u,7.9µM
COC(=O)c1ccc2c(c1)C(C)(C)C(/C=C/c1ccc(OC)c(OC)c1OC)=[N+]2C,n,n,n,n,11µM,n
Cc1cc(C(F)(F)F)n(-c2nc(C(=O)NN)cs2)n1,n,n[10 µM],n,x,u,2.2µM
CC1(C)CC(=O)C(C2C3=C(CC(C)(C)CC3=O)Oc3ccccc32)=C(O)C1 (stereo not drawn),n,n,n,n,n,28µM
Cc1nccn1CC(O)COc1ccccc1 (stereo not drawn),n,n[10 µM],n,n,n,n
Cc1ccc(N/N=C/c2c(C)c(C#N)c(=O)n(C)c2O)cc1C,n,n,n,x,n,0.79µM
O=C(CSCc1ccccc1Cl)NN=C1CCCCCC1,n,n[10 µM],n,n,n,22µM
Cn1c(=O)c2c(nc(-n3ccnc3)n2Cc2ccccc2)n(C)c1=O,n,n,n,n,n,10µM
CCCN=Cc1c(CCC)[nH]n(-c2nc3ccccc3s2)c1=O,n,n,n,n,n,14µM
COc1nccnc1NS(=O)(=O)c1ccc(NC(=S)NC(=O)c2cccnc2)cc1,n,n[10 µM],n,x,n[9.22 µM],x
CCN(C/C=C/C#CC(C)(C)C)Cc1cccc(OCc2cc(-c3ccsc3)cs2)c1,n,x,x,x,x,x
CCC(C)(C)n1nnnc1C(c1cc(OC)ccc1OC)N1CCN(Cc2ccccc2)CC1 (stereo not drawn),n,n[10 µM],u,x,n[9.22 µM],u
CNc1sc(C(=O)c2cccs2)c(N)c1-c1nc2ccccc2s1,n,n[10 µM],n,15.8µM,n,1.78µM
Cc1cccc(NC(=O)c2ccc(N3CCCCC3)c([N+](=O)[O-])c2)n1,u,n,n,u,n,13µM
CCCNC(=O)Cn1c(=O)/c(=C\c2ccc(-c3ccc([N+](=O)[O-])cc3)o2)s/c1=C\C(=O)C(C)(C)C,n,n[10 µM],n,n,14µM,n
Cn1c(C(=O)N2CCCc3ccccc32)cc2sccc21,n,n,n,16µM,n,7.9µM
CCCNC(=O)Cn1nc(C(F)(F)F)c2c1CCCC2,n,n[1.9 µM],n,n,n,n
Cn1c(=O)cc(OCCCC(=O)N2CCCCC2)c2ccccc21,n,n[1.9 µM],n,7.1µM,n,n
O=C(OCCCCN1C(=O)c2ccccc2C1=O)c1n[nH]c2ccccc12,n,n[10 µM],n,31.6µM,n,n
SMILES,CBFb-RUNX1 inh,HTT ATP protect,JMJD2E inh,HPGD inh,HTT aggregate,ALDH1A1 inh
O=C1C(C=NCCCN2CCCC2=O)=C(O)c2ccccc21,n,n[10 µM],n,n,n,n
CCOC(=O)COn1c(=O)c(-c2ccc(OC)c(OC)c2)[n+]([O-])c2ccccc21,n,n[10 µM],n,n,n,35µM
OCc1ccnc2c(O)cccc12,n,n,u,n,n,n
COc1cc(C)ccc1OCCOc1c(Cl)cc(Cl)cc1Cl,n,n,n,x,n,n
Cc1cccc(C(=O)NC(=S)Nc2ccc(S(=O)(=O)N3CCN(C)CC3)cc2)c1,n,n,n,n,n,u
O=C(NCc1ccncc1)C(=O)Nc1nc2ccccc2s1,n,n,n,x,n,n
Cc1ccccc1C(=O)c1cccn1CC(=O)N1CCCCCC1,n,n,u,x,n,4µM
CC(C)(C)C1=CC(=Nc2ccccc2N)C=C(C(C)(C)C)C1=O,n,n[10 µM],n,n,n,n
COc1cccc(CC(=O)Nc2nc3c(s2)C(=O)CC(C)(C)C3)c1,n,n,n,x,n,1.3µM
O=C(Nc1nc(NC(=O)c2ccco2)n(-c2ccccc2)n1)c1ccccc1,n,3.98µM,u,n,u,u
C=CCn1c(SCC(=O)c2cccs2)nc2sc(C)c(C)c2c1=O,n,n[1.9 µM],n,n,n,n
COC(=O)C1C(c2ccc(OC)cc2)Nc2nnc(C(F)(F)F)n2C1(C)O (stereo not drawn),n,n,n,x,n,u
Cc1csc2c(N(C)CCO)ncnc12,n,n[10 µM],n,x,n[9.22 µM],n
CCOC(=O)c1cnc(SC2CCc3ccccc3C2=O)nc1N (stereo not drawn),n,n,n,28.2µM,n,31.6µM
O=C(NNC(=O)c1cc(-c2ccc(Cl)c(Cl)c2)nc2ccccc12)Nc1ccccc1,n,n,n,n,n,n
COc1ccccc1N1CCN(C(=O)/C=C/c2ccc(C)cc2)CC1,n,n[10 µM],n,n,n,n
Cc1ccc(C(C(=O)NCc2ccc(F)cc2)N(CCCO)C(=O)C2COc3ccccc3O2)o1 (stereo not drawn),n,n[10 µM],n,x,n[9.22 µM],n
O=C(Nc1ccc(N2CCN(C(=O)c3cccs3)CC2)c(Cl)c1)c1cccnc1,n,x,n,x,u,n
Cc1ccc2nc(Cl)c3cc(C(=O)NCCCN4CCCC4)sc3c2c1,n,n,n,x,n,n
Cc1nc2nc(SCC(=O)NCCN3CCOCC3)nn2c(C)c1Cc1ccccc1,n,n,n,n,n[9.22 µM],n
COC(=O)[C@@]1(Cc2ccc(OC)cc2)[C@H]2c3cc(C(=O)N4CCCC4)n(CCc4ccc(O)c(O)c4)c3C[C@H]2CN1C(=O)c1ccccc1,n,11µM,n,n,x,n
Cc1cc(C)c(S(=O)(=O)Nc2ccc(O)cc2)cc1C,n,n,n,n,n,14µM
